MCF10A rereplic – DNA re-replication induction in MCF 10a cells; MCF 10A DNA re-replication, Hoechst nuclear intensity, 48 h; Potency, µM (doses to about 46.1 µM), for inactives: at the highest dose activity, positive = re-replication, hits mostly activators; AID 624296; 350,000 tested, 2.9% active; note: % of control where 0% means no effect; nearly all actives have a fitted effect of over 50% in size
KB-3-1 tox – kills parental KB-3-1 adenocarcinoma cells | KB-3-1 viability, CellTiter-Glo ATP luminescence, 72 h | Potency, µM (series often up to 46.1 µM), actives largely listed as cytotoxic | 400,000 tested, 1.4% active; note: % is set by controls: 0 for no effect and ±100 for the full control effect; nearly all actives have a fitted effect of over 60% in size
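Cells are dispensed, compounds pinned in, plates held at 37 °C for 72 h, then CellTiter-Glo is added and luminescence read after 10 minutes. Cell line: parental KB-3-1 in phenol-red-free DMEM, 10% FBS.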
HT1080-NT tox – kills 2HG-producing HT-1080-NT fibrosarcoma cells; HT-1080-NT fibrosarcoma viability, CellTiter-Glo ATP luminescence, 48 h; Potency, µM (titrated, usually from 46.1 µM), for inactives: top-dose activity, negative = less viability, most hits filed as cytotoxic; 360,000 tested, 1.6% active; AID 686970;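 note: NT is the 2HG producing partner of a matched IDH1 knockdown line; 0% = DMSO-treated cells and -100% = media-only wells without cells; nearly all actives have a fitted effect of over 55% in size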
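Compounds were tested in concentration-response format on HT-1080-NT cells for 48 hours at 37 degrees C. Cell viability came from CellTiter-Glo luminescence; curves were classified by r2, response magnitude and activity.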
HT1080 IDH1KD tx – HT-1080 IDH1 knockdown cell toxicity (counter line); AID 686971; HT-1080 IDH1 knockdown viability, ATP luminescence, 48 h; Potency, µM (series often up to 46.1 µM), for the others: at the highest dose activity, negative = toxicity, most hits filed as cytotoxic; 360,000 tested, 2% active;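 note: 0% = DMSO wells and -100% = cell-free medium wells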
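In this qHTS, HT-1080 cells depleted of IDH1 are exposed for 48 h at 37 °C to compound titrations. Toxicity is scored from CellTiter-Glo luminescence, with DMSO as full viability and medium alone as none.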
SW480 rereplic – DNA re-replication induction in SW480 cells; SW480 DNA re-replication, Hoechst DNA content imaging, 48 h; Potency, µM (top dose mostly 46.1 µM), for inactives: at the highest dose re-replication activation, hits mostly activators; 340,000 tested, 1.8% active; note: % of control where 0% means no effect; nearly all actives have a fitted effect of over 55% in size
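Quantitative HTS format with DMSO vehicle controls; 48 hr drug incubation at 37 C, then 40 min Hoechst staining and scanning imager measurement at 405 nm excitation.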
KB-V1 MDR tox – KB-V1 MDR subline cytotoxicity; KB-V1 MDR cells viability, CellTiter-Glo, 72 h; Potency, µM (top dose mostly 46.1 µM), usual class: cytotoxic; 400,000 tested, 3.4% active; note: % is set by controls: 0 for no effect and ±100 for the full control effect; nearly all actives have a fitted effect of over 60% in size
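Drug-selected KB-V1 cells, grown in DMEM lacking phenol red with 10% FBS, receive compound titrations; after three days at 37 degrees C, surviving cell ATP is quantified by CellTiter-Glo luminescence and responses normalized and curve-fitted.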
Starred values were filed as active, the others as inactive; i = inactive; ? = inconclusive; nt = no result shown. Compounds with a hit are over-represented: about 8% of the library has one in this group of screens. Calls come from the whole dose curve; as a rule, active = well fitted curve in the direction sought with a large enough effect; inconclusive = small, poorly fitted or top-dose-only effect, or another doubt; inactive = no such curve, though single readings can be large; an effect the other way counts as inactive or inconclusive. Potency is the fitted concentration of half-maximal effect.

SMILES	MCF10A rereplic	KB-3-1 tox	HT1080-NT tox	HT1080 IDH1KD tx	SW480 rereplic	KB-V1 MDR tox
CCN1CCN(c2nc(N)c([N+](=O)[O-])c(Nc3cccc(C)c3)n2)CC1	11%	?	3%	4%	-1%	3.3µM*
CCOc1ccc(CCNC(=O)Cn2ncc3c(=O)oc4ccc(C)cc4c32)cc1	nt	i	nt	nt	nt	i
O=C(Nc1ccc(Cl)c(Cl)c1)C1C2C=CC3(O2)C1C(=O)N(CCN1CCCCC1)C3C(=O)NC1CCCCC1 (stereo not drawn)	?	i	21µM*	?	?	i
CCCCC1CCC(C(=O)N2CC(=O)Nc3ccc(C)cc3C2c2ccc(F)cc2)CC1 (stereo not drawn)	nt	i	nt	nt	nt	?
O=C(N/N=C/c1cc(O)ccc1Br)c1cccnc1	5%	21µM*	?	?	12%	i
Cc1cccc2c1-c1sc(C(=O)N(C)c3cccc(Cl)c3)cc1CO2	nt	i	nt	nt	nt	i
CCC(=O)N1CCc2cc(S(=O)(=O)NC(CC(C)C)C(=O)NCc3ccc(F)cc3)ccc21 (stereo not drawn)	nt	i	nt	nt	nt	i
Cc1nc2ccccn2c1C(=O)NNC(=S)Nc1ccc(Cl)cc1	11%	i	-6%	-25%	3%	?
Cc1cnc(N2CCC(C(N)=O)CC2)nc1-c1cccc(N(C)C)c1	nt	i	nt	nt	nt	i
COc1cccc(NC(=O)CSC2=Nc3ccccc3C3=NC(CC(=O)NCc4ccc5c(c4)OCO5)C(=O)N23)c1 (stereo not drawn)	nt	i	nt	nt	nt	i
O=C(CCCN1C(=O)/C(=C/c2ccccc2Cl)SC1=S)NNC(=O)c1ccncc1	13µM*	?	-6%	-10%	-31%	i
Cc1cc(C)cc(NC(=O)c2ccc([N+](=O)[O-])o2)c1	3.3µM*	?	?	16µM*	?	13µM*
Cc1nn(C(C)(C)C)c(OC(=O)c2ccc3c(c2)OCO3)c1S(=O)(=O)c1ccccc1	?	i	21µM*	?	?	i
Cc1cccc(NC(=S)/N=C(\N)Nc2nc(C)c3cc(C)ccc3n2)c1	17%	i	-2%	-2%	?	23µM*
COCCCN=C1NN=C(c2cc(C)n(Cc3ccco3)c2C)CS1	?	?	1.6µM*	1.6µM*	5.8µM*	?
COc1ccc(OC)c(NC(=O)CN(Cc2ccc(F)cc2)C2CCCCC2)c1	18µM*	16µM*	?	?	1%	?
CC(C(=O)Nc1ccc(OCc2ccccc2)cc1)N1CCCC1 (stereo not drawn)	?	i	-19%	?	?	i
Cc1ccc(-c2nc(CS(=O)(=O)CC(=O)Nc3ccc(Br)cc3F)c(C)o2)cc1	nt	i	nt	nt	nt	i
CSc1ccc(/C=N/NC(=O)c2ccccc2Cl)cc1	23µM*	?	?	?	?	?
COCCCNC(=O)Cc1c(C)c2c(cc(C)c3c(C(C)(C)C)coc32)oc1=O	?	5.2µM*	4.1µM*	2.9µM*	2.3µM*	5.2µM*
CCOC(=O)C1CCN(C(=O)c2ccc3c(c2)N=C(CC)c2cc(C)ccc2S3)CC1	nt	i	nt	nt	nt	i
CC(=O)c1ccc(N2CCN(c3ncnc4onc(C)c34)CC2)cc1	nt	21µM*	nt	nt	nt	?
O=C(Nc1nccs1)[C@@H]1CC=C[C@@H]2CCN(C3CC3)C(=O)[C@@H]21	nt	i	nt	nt	nt	i
COc1ccc(CNC(=O)C2=C(C)C(=O)OC23CCN(C(C)=O)CC3)cc1	nt	i	nt	nt	nt	i
Cc1ccccc1NS(=O)(=O)c1ccc(C(=O)NNC(=O)c2ccccc2O)cc1	5%	?	-14%	?	15µM*	i
SMILES	MCF10A rereplic	KB-3-1 tox	HT1080-NT tox	HT1080 IDH1KD tx	SW480 rereplic	KB-V1 MDR tox
COC1=CC(=O)C=C(OC)C1=O	?	?	18µM*	?	0%	i
N#C/C(=C/c1ccc(N2CCCCCC2)o1)c1ccc(F)cc1	3.3µM*	?	?	9.2µM*	12µM*	?
O=S(=O)(c1ccc2nc(Nc3ccccc3)ccc2c1)N1CCCCC1	?	?	?	26µM*	2.8µM*	i
CCc1nc2ccc(C(=O)N3CCN(S(=O)(=O)CC)CC3)cn2c1N(C)CCC(C)C	nt	i	-2%	6%	nt	i
COc1ccccc1-c1cc2nc(C)c(CCC(=O)NCc3cccc(Cl)c3)c(C)n2n1	nt	i	nt	nt	nt	i
COc1ccc(S(=O)(=O)N(C)C)cc1NCC(=O)Nc1ccc(Br)c(C)c1	3%	i	-29%	-29%	3%	7.3µM*
CCN1CCN(c2ncc3c(n2)CCN(CC(C)C)C3)CC1	nt	i	nt	nt	nt	i
COc1ccc(C(C(=O)Nc2ccc(C(C)C)cc2)N(C)C(=O)Cc2cccs2)cc1 (stereo not drawn)	nt	i	nt	nt	nt	i
Cc1ccc(CN2CCN(C3CCNCC3)C(=O)C2=O)cc1	nt	i	nt	nt	nt	i
CCOC1=C/C(=C/c2c(N)n3nc(-c4ccccc4)sc3nc2=O)C=CC1=O	26µM*	i	-6%	-6%	-7%	i
COc1ccc(S(=O)(=O)NCc2ccccn2)cc1NC(=O)c1ccccc1C	3.7µM*	15µM*	?	?	7.3µM*	?
Cc1cc(C)c2ccc(N)nc2c1O	?	?	10µM*	?	?	i
COc1ccc(CN2C(=O)C(NC(=O)c3ccccc3C)(C(F)(F)F)N=C2c2ccccc2)cc1 (stereo not drawn)	nt	i	nt	nt	nt	i
COc1ccc(C(=O)c2cn(Cc3cccc(C)c3)c3cc4c(cc3c2=O)OCCO4)cc1OC	nt	i	nt	nt	nt	i
COC(=O)c1ccc2c(=O)n(CCCCCC(=O)NCCc3ccccc3)c(=O)[nH]c2c1	nt	i	nt	nt	nt	i
CCn1c2ccccc2c2cc(/C=N/NC(=O)c3ccccc3C)ccc21	4.6µM*	21µM*	15µM*	21µM*	13µM*	5.2µM*
Cc1cc(C)c(COc2ccc(/C=N/n3c(C)n[nH]c3=S)cc2)c(C)c1	13µM*	i	?	?	-80%	i
N/C(Cc1cccc2ccccc12)=N\OC(=O)c1ccccc1F	0%	nt	0%	-14%	-3%	nt
CCOC(=O)n1c(=O)n(Cc2ccccc2C)c2ccccc21	2%	i	-9%	-13%	-78%	i
